{
  "source": "the supplement of paper PMC10503962",
  "data": [
    {"tested_on": "Trichuris muris adult worms", "assay": "mean motility score (Paragon pixel variance) of adult worms (arbitrary units); higher = more motile worms, i.e. less anthelmintic effect; extreme values may be limits of the assay", "settings": "100 µM; 24 h", "how_it_was_run": "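Films of 200 frames spaced 100 ms apart were taken on an automated phenotyping platform after worms had spent 24 h at 37°C and 5% CO2. Those worms were single adult Trichuris muris from infected NOD SCID mice, each in a 96-well plate well with 100 μL RPMI-1640 plus antibiotics and drug at 100 μM (1% v/v DMSO). Paragon pixel-variance analysis produced the motility score, averaged over replicate wells. Testing used three worms in three wells per drug across three separate occasions, with vehicle and positive controls.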", "values": [
      {"smiles": "Nc1ncnc2c1ncn2[C@@H]1O[C@H](COP(=O)(O)O)[C@@H](O)[C@H]1O", "note": "[adenosine phosphate]", "mean motility score": 4280},
      {"smiles": "NC(CO)(CO)CO", "note": "[tromethamine]", "mean motility score": 2770},
      {"smiles": "CNCCCN1c2ccccc2CCc2ccccc21", "note": "[desipramine]", "mean motility score": 1090},
      {"smiles": "Cc1ccccc1C(OCCN(C)C)c1ccccc1.Cl", "note": "(stereo not drawn) [orphenadrine hydrochloride]", "mean motility score": 1810},
      {"smiles": "CCCc1nc(C)c2c(=O)nc(-c3cc(S(=O)(=O)N4CCN(CC)CC4)ccc3OCC)[nH]n12", "note": "[vardenafil]", "mean motility score": 2160},
      {"smiles": "C=CC(=O)N1CCC[C@@H](n2nc(-c3ccc(Oc4ccccc4)cc3)c3c(N)ncnc32)C1", "note": "[ibrutinib]", "mean motility score": 433},
      {"smiles": "Cl.N=C(N)NC(=O)c1nc(Cl)c(N)nc1N", "note": "[amiloride hydrochloride]", "mean motility score": 2260},
      {"smiles": "CCO[C@@H](Cc1ccc(OCCc2ccc(OS(C)(=O)=O)cc2)cc1)C(=O)O", "note": "[tesaglitazar]", "mean motility score": 3880},
      {"smiles": "CC(=O)OC[C@H]1O[C@@H](n2ncc(=O)[nH]c2=O)[C@H](OC(C)=O)[C@@H]1OC(C)=O", "note": "[azaribine]", "mean motility score": 3970},
      {"smiles": "CN1CCN(CCOc2cc(OC3CCOCC3)c3c(Nc4c(Cl)ccc5c4OCO5)ncnc3c2)CC1", "note": "[saracatinib]", "mean motility score": 1640},
      {"smiles": "CCCCCCCCCCCCCCCCO", "note": "[cetyl alcohol]", "mean motility score": 1880},
      {"smiles": "COc1cc(N)c(Cl)cc1C(=O)NC1CCN(CCCOc2ccc(F)cc2)CC1OC.O", "note": "(stereo not drawn) [cisapride monohydrate]", "mean motility score": 2840},
      {"smiles": "CC(C)C(=O)Nc1ccc([N+](=O)[O-])c(C(F)(F)F)c1", "note": "[flutamide]", "mean motility score": 113}
    ]}
  ]
}
